This note sets out measurements from PubChem BioAssay AID932 (The Scripps Research Institute Molecular Screening Center, 2007).

Out of some 200,000 compounds screened, about 5,100 (2.5%) were called active.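 Rule for the calls: active = activation above the screen-wide mean activation plus 3 SD (cut at about 130% in these data); inactive = the rest.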 This excerpt belongs to a sample that is enriched for actives.

This assay can be described thus: potentiators of IFN-gamma driven STAT1 reporter – cell-based, HTS, luciferase reporter, primary screen (AID 932).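 Note: raw ratio to IFN-gamma control signal so 100% means no change and 0% no light.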 As to conditions: NIH 3T3 STAT1-luciferase reporter, luminescence, at 5.5 µM, stronger effect = higher value, 100% = IFN-gamma alone, no compound.
Consider `CC(C)C(=O)Nc1ccc(C(=O)NNC(=O)c2cccs2)cc1`, for which the activation (% of control) was 102% (inactive).
The figure for `COc1cccc(OCC(=O)NNC(=O)c2cnccn2)c1` is 98.7% (inactive); for `c1ccc(-n2ncc3c(N4CCCC4)ncnc32)cc1` it is 115% (inactive).
The figure for `O=C(Nc1ccc(Cl)cc1)c1ccsn1` is 145% (active).
For the molecule `Cc1cc(N/C=C\C(=O)c2ccc(Cl)c(Cl)c2)no1`, the activation (% of control) is 135% (active).
The result for `COc1cccc(NC(=O)CN(C)C(C)C(=O)Nc2ccc(C#N)cc2)c1` (centres undefined) reads 90.8% (inactive); that for `CCc1c(C)sc(NC(=O)/C=C/c2ccc3c(c2)OCO3)c1C(=O)OC`, 96.1% (inactive).
The figure for `CCc1nnc(NC(=O)c2cccs2)s1` is 134% (active); for `Cc1ccccc1NCC(=O)N/N=C\c1ccc([N+](=O)[O-])s1` it is 92.7% (inactive); for `Cn1c(=O)c2c(ncn2CCc2ccccc2)n(C)c1=O` it is 101% (inactive).
The figure for `C/C(=N/Nc1ccc(Cl)cc1)c1cnnc(-c2ccccc2)n1` is 99.5% (inactive); for `Cc1nn(-c2ccccc2)c(NC(=O)c2cccs2)c(-c2ccc(Cl)cc2)c1=O` it is 107% (inactive); for `COC(=O)c1ccc(NCC(=O)c2ccccc2)cc1` it is 133% (active).
For the molecule `COc1ccc2ccccc2c1CNc1nnnn1C`, the activation (% of control) is 99.2% (inactive).
Take `COc1cc(S(=O)(=O)N2CCOCC2)ccc1NC(=O)COc1ccc(N(C)S(=O)(=O)c2ccc(C)cc2)cc1`: the activation (% of control) is 88.9% (inactive).
As to `O=C(Nc1nnc(C2COc3ccccc3O2)o1)c1ccc(F)cc1` (centres undefined), the activation (% of control) was 98.5% (inactive).
The result for `CC1(C)CC(=O)C2=C(C1)Nc1cc(C(=O)c3ccccc3)ccc1NC2c1ccccn1` (centres undefined) reads 104% (inactive); that for `C/C(=N\Nc1ncc(Cl)cc1Cl)c1ccc(S(=O)(=O)NCc2ccco2)cc1`, 131% (active); that for `CC(=O)Cc1nsc(NC(=O)c2csc3c2CCCC3)n1`, 102% (inactive).
The figure for `O=C(Nc1cccc(F)c1)c1coc(=O)c(Br)c1` is 89.3% (inactive).
The result for `OCCNc1nc2ccccc2[nH]1` reads 104% (inactive); that for `O=C1N=C(N2CCOCC2)S/C1=C\C=C/c1ccccc1`, 141% (active); that for `Cc1noc(C)c1S(=O)(=O)Nc1ccc(C(=O)N2CCN(c3ccc(F)cc3)CC2)cc1`, 98.8% (inactive).
For `Cc1ccc(NC(=S)NC(=O)c2ccc(-c3ccccc3)cc2)c(C)c1`, the activation (% of control) was 92% (inactive).
The figure for `O=C(COC(=O)Cn1cnc2ccccc21)Nc1cccc2c1C(=O)c1ccccc1C2=O` is 104% (inactive); for `O=C(Nc1ccccc1)c1cccnc1Nc1ccccc1` it is 99.2% (inactive).
The figure for `COc1cccc(C(=O)Nc2ccc(N3CCCC3)cc2)c1` is 127% (inactive).
The result for `COC(=O)C1=C(C(=O)OC)C(c2cc([N+](=O)[O-])ccc2O)c2sc(=O)[nH]c2S1` (centres undefined) reads 98.4% (inactive).
`N/C(=N\OC(=O)N1c2ccccc2Sc2ccccc21)c1ccc(Br)cc1`: the activation (% of control) is 92.7% (inactive).
The figure for `Cc1ccc(COc2ccc(C(=O)NN)cc2)cc1` is 116% (inactive).
For the molecule `CC(=O)c1cc(C#N)c(N2CCCCC2)nc1C`, the activation (% of control) was 95.1% (inactive).
The figure for `CCOc1ccc(/C=N/Nc2nncc(-c3ccccc3)n2)cc1OC` is 107% (inactive); for `CCc1nnc(NC(=O)CSc2nc(SC)ns2)s1` it is 101% (inactive); for `O=C(Nc1cccc(-c2nc3ncccc3o2)c1)c1ccco1` it is 98.8% (inactive).
The figure for `O=C(Oc1cccc(NC2=NS(=O)(=O)c3ccccc32)c1)c1ccncc1` is 92.7% (inactive); for `CCOC(=O)/C(=N\Nc1ccccc1[N+](=O)[O-])c1csc(Nc2ccccc2)n1` it is 102% (inactive).
On to `COc1ccc(-c2nc(-c3ccccc3)no2)c(OC)c1`, for which the activation (% of control) was 43.8% (inactive).
The figure for `COc1ccc(/C=C/C(=O)Nc2ccc(C34CC5CC(CC(O)(C5)C3)C4)cc2)cc1OC` is 141% (active); for `Cc1ccc(NC(=O)Nc2ccc3oc(C)nc3c2)cc1` it is 177% (active); for `O=C(Cn1cc(C(F)(F)F)ccc1=O)N/N=C/c1ccc(Cl)cc1Cl` it is 116% (inactive).
On to `CCCn1c(SCC(=O)Nc2ccc(C)c(S(=O)(=O)N3CCOCC3)c2)n[nH]c1=O`, for which the activation (% of control) is 90.6% (inactive).
The figure for `COc1ccc(C2CC(c3cccs3)Nc3nnnn32)cc1` (centres undefined) is 87.6% (inactive); for `CCSc1nc(C)c(CCOc2cccc(C)c2)c(=O)[nH]1` it is 102% (inactive).
The result for `Cc1ccc(NC(=S)Nc2ncccc2C)c(C)c1` reads 134% (active).
The figure for `CCCC/C(C)=N/NC(=O)NC1CCCCC1` is 102% (inactive).
With `CCOC(=O)C1(CCOC)CCN(Cc2ccc(C(=O)OC)cc2)CC1`, the activation (% of control) is 106% (inactive).
The result for `N/C(=N\OC(=O)CC1CCCCC1)c1ccccc1` reads 116% (inactive); that for `Cc1ccc(C(=O)N/C(=C/c2cccs2)C(=O)NCC2CCCO2)cc1` (centres undefined), 99.5% (inactive).
The result for `COc1ccc(CS(=O)/C(Cl)=C(/Cl)C(=O)Nc2ccc(OC)nc2)cc1` (centres undefined) reads 279% (active); that for `CCOc1cc(NC(=S)NCc2ccco2)c(OCC)cc1NC(=O)c1ccco1`, 94.2% (inactive); that for `CC1=CC2=NC(=O)CC(C)(C(=O)N(CC(=O)NC(C)(C)C)Cc3ccccc3)N2C=C1` (centres undefined), 106% (inactive).
The figure for `COCC(=O)N=Nc1c(O)[nH]c2ccccc12` is 110% (inactive); for `CN1CCN(S(=O)(=O)c2ccc(NC(=O)c3ccco3)cc2)CC1` it is 98.8% (inactive).
For `CN(C)c1ccc2c(=O)[nH][nH]c(=O)c2c1`, the activation (% of control) is 103% (inactive).
The figure for `OCC1(CCc2ccccc2)CCN(Cc2ccc3nsnc3c2)CC1` is 100% (inactive).
The result for `Cc1ccc(/C=N/NC(=O)Cn2ccc(C(F)(F)F)n2)o1` reads 94.7% (inactive); that for `O=C(CSc1nnnn1-c1ccc(O)cc1)N1N=C(c2ccc3ccccc3c2)CC1c1ccccc1` (centres undefined), 110% (inactive); that for `O=C1COc2ccc(C(=O)COC(=O)c3cccnc3Cl)cc2N1`, 109% (inactive).
`c1c2c(cc3sc(N4CCCCC4)nc13)OCCO2`: the activation (% of control) was 56.4% (inactive).
The result for `CC(=O)Nc1ccc(S(=O)(=O)Nc2nccc(/C=C/c3ccccc3F)n2)cc1` reads 98.1% (inactive); that for `COc1ccc(-c2csc(NC(=O)CCCc3cccs3)n2)cc1`, 91.3% (inactive); that for `Brc1ccc2nc(N3CCCC3)sc2c1`, 134% (active).
The figure for `COc1ccc(C(C(=O)NC2CCCCC2)N(C(=O)Cc2c[nH]c3ccccc23)c2ccccc2)cc1OC` (centres undefined) is 105% (inactive); for `COc1ccc(C(=S)Nc2ccccc2)cc1` it is 118% (inactive); for `Cc1cccc(NC(=O)c2cccc(C(F)(F)F)c2)c1` it is 107% (inactive).
On to `Cc1cc(NC(=O)c2cnn3cccnc23)n(-c2ccccc2)n1`, for which the activation (% of control) was 89.3% (inactive).
The result for `COc1ccc(-n2c(C)nn(CC3CC3)c2=O)cc1` reads 97.8% (inactive).
The result for `CCc1ccc(NC(=O)CC2C(=O)NCCN2C(=S)Nc2ccccc2)cc1` (centres undefined) reads 100% (inactive); that for `CCOC(=O)c1sc(NC(=O)c2ccncc2)nc1C`, 109% (inactive); that for `CC(=O)c1cccc(NC(=O)Nc2ccc(C)cc2)c1`, 118% (inactive).
The result for `COc1ccc(OCc2ccc(-c3nc4ccccc4c(=O)n3N)o2)cc1` reads 127% (inactive).
`O=C(NCc1cn2ccsc2n1)Nc1ccc(Cl)cc1`: the activation (% of control) was 102% (inactive).
The result for `CN1CCN(c2ccc(NC(=O)c3ccc4c(c3)OCCO4)cc2Cl)CC1` reads 144% (active); that for `Cc1ccc(C)c(-n2ccnc2SCC(N)=O)c1`, 102% (inactive); that for `CC(=O)Nc1ccc(/C(C)=N/NC(=O)CN(c2ccccc2Br)S(C)(=O)=O)cc1`, 97.6% (inactive).
The figure for `O=C(Nc1ccccc1)c1ccc2c(c1)OCO2` is 110% (inactive); for `Cc1ccccc1CC1(CO)CCCN(C(=O)c2cc(-c3ccccc3)no2)C1` (centres undefined) it is 104% (inactive).
The figure for `COc1ccc(-c2csc(-c3cccs3)n2)cc1OC` is 182% (active).
On to `COc1cccc2sc(Nc3nc(C)c(C(C)=O)s3)nc12`, for which the activation (% of control) was 112% (inactive).
The figure for `Cc1ccc(NC(=O)c2oc(=O)c3ccccc3c2-c2ccccc2)c(C)c1` is 97.1% (inactive); for `Cc1ccnc(NC(=O)c2ccc(NC(=O)c3ccco3)cc2)c1` it is 129% (active); for `CN(C(=O)COc1ccccc1)c1nnc(-c2ccncc2)s1` it is 107% (inactive).
Take `CC(C)Cc1cc(C(=O)NCCc2ccccc2)no1`: the activation (% of control) was 130% (active).
The result for `O=C(Nc1ccncc1)c1c(F)cccc1F` reads 105% (inactive); that for `O=C(NC1CCC(O)CC1)c1ccc(S(=O)(=O)NCc2ccco2)cc1` (centres undefined), 93.2% (inactive).
The figure for `Cc1ccc(NC(=O)c2cc(-c3ccc(C)o3)nc3ccccc23)nc1` is 91.3% (inactive); for `COc1ccc(/C=C/C(=O)Nc2cccnc2)cc1OC` it is 112% (inactive).
The figure for `Cc1ccc(Cc2nc(-c3cccc(C)c3)no2)cc1` is 115% (inactive).
With `O=C(NCCc1c[nH]c2ccccc12)C(=O)NCC1CCCO1` (centres undefined), the activation (% of control) is 109% (inactive).
Take `Cc1[nH]n(-c2ccc(Cl)cc2)c(=O)c1/C=N/n1c(C)nc2ccccc2c1=O`: the activation (% of control) was 99.3% (inactive).
The figure for `CCOC(=O)c1ccc(NC(=S)N2CCCC2)cc1` is 100% (inactive).
The result for `COc1cc(-c2nc(-c3ccncc3)no2)cc(OC)c1OC` reads 97.3% (inactive); that for `Cc1ccc(NC(=O)C(=O)NCc2ccco2)c(C)c1`, 126% (inactive).
The figure for `COc1ccc(NC(=O)N2CCCC(c3nc(-c4ccc(F)cc4)no3)C2)cc1` (centres undefined) is 102% (inactive); for `Cc1ccc(NC(=O)CN(C)CC(=O)Nc2cccc(F)c2)cc1[N+](=O)[O-]` it is 67.3% (inactive).
With `COc1ccc(-n2nnnc2SCC(=O)Nc2ccccc2)cc1`, the activation (% of control) was 99.3% (inactive).
The figure for `O=C(NC1CC1)c1ccc(-c2ccccc2)cc1` is 131% (active); for `Cc1ccc(C(=O)Nc2cccc3ncccc23)cc1[N+](=O)[O-]` it is 106% (inactive); for `O=C(NCCc1ccccc1)c1ccc(NC2=NC3CS(=O)(=O)CC3S2)cc1` (centres undefined) it is 102% (inactive).
The figure for `COc1ccc(-n2ncc3c(N4CCCc5ccccc54)ncnc32)cc1` is 187% (active); for `Cc1ccc(N/N=C2\COC(C)(C)CC2=O)cc1` it is 142% (active).
Consider `Cc1ccccc1C(=O)Nc1ccc(N2CCCCCC2)cc1`, for which the activation (% of control) was 141% (active).
Regarding `COC(=O)COc1cccc2c(=O)n(CC(=O)NCCc3ccc(OC)c(OC)c3)ccc12`, the activation (% of control) was 100% (inactive).
The result for `CC(NC(=O)Nc1ccc2c(c1)OCO2)c1ccncc1` (centres undefined) reads 97.9% (inactive).
